Values joined by “and” are separate entries in the source; they are usually repeats but may differ in a detail not shown here. Equal values may be shown once. About 83,000 compounds went through this panel and 20% of them were active in at least one assay; those are over-represented in the sample as a whole.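 A percent growth of 40 corresponds to 60% growth inhibition; 0 means no net growth; -100 means all cells died. Active threshold: below 10.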
Assays:
Experiment in all cases: NCI-60 one-dose screen, 48 h (100 = growth as untreated, 0 = no growth, -100 = all killed)
Conditions in all cases: 10 µM unless noted
HCT-15 colon = system: HCT-15 colon
SNB-75 CNS = system: SNB-75 CNS
SNB-19 CNS = system: SNB-19 CNS
U251 CNS = system: U251 CNS
PC-3 prostate = system: PC-3 prostate
SK-MEL-5 melanoma = system: SK-MEL-5 melanoma
UACC-62 melanoma = system: UACC-62 melanoma
LOX IMVI melanoma = system: LOX IMVI melanoma
SK-MEL-28 melanoma = system: SK-MEL-28 melanoma
SK-MEL-2 melanoma = system: SK-MEL-2 melanoma
EKVX NSCLC = system: EKVX NSCLC
SN12C renal = system: SN12C renal
UO-31 renal = system: UO-31 renal
TK-10 renal = system: TK-10 renal
ACHN renal = system: ACHN renal
CAKI-1 renal = system: CAKI-1 renal
A498 renal = system: A498 renal
CCRF-CEM leukemia = system: CCRF-CEM leukemia
MOLT-4 leukemia = system: MOLT-4 leukemia
HT29 colon = system: HT29 colon

Measured: growth

COc1ccccc1C(C)=O
inactive: HCT-15 colon 108% and 95.7% | SNB-75 CNS 105% and 85.1% | SNB-19 CNS 116% and 109% | U251 CNS 107% and 106% | PC-3 prostate 89.7% and 96.9% | SK-MEL-5 melanoma 105% and 110% | UACC-62 melanoma 109% and 108% | LOX IMVI melanoma 103% and 60.6% | SK-MEL-28 melanoma 121% and 106% | SK-MEL-2 melanoma 109% | EKVX NSCLC 98% | SN12C renal 118% and 108% | UO-31 renal 89.4% and 96.5% | TK-10 renal 118% and 99.4% | ACHN renal 105% and 102% | CAKI-1 renal 99.5% and 112% | A498 renal 92% and 108% | CCRF-CEM leukemia 102% | MOLT-4 leukemia 95.4% and 99.1%

O=C(O)c1cc(C(=O)O)cc([N+](=O)[O-])c1
inactive: HCT-15 colon 104% | HT29 colon 105% | SNB-19 CNS 106% | U251 CNS 100% | PC-3 prostate 96.4% | SK-MEL-5 melanoma 104% | UACC-62 melanoma 105% | LOX IMVI melanoma 97.4% | SK-MEL-28 melanoma 118% | SK-MEL-2 melanoma 102% | EKVX NSCLC 106% | UO-31 renal 91.3% | TK-10 renal 102% | ACHN renal 105% | CAKI-1 renal 96.2% | A498 renal 103% | CCRF-CEM leukemia 94.9% | MOLT-4 leukemia 98.4%

COC(=O)[C@H]1CCCN1C(=O)C1CCCN1C(=O)[C@@H](Cc1ccccc1)NC(=S)Nc1cc(C(F)(F)F)cc(C(F)(F)F)c1 (stereo partly drawn)
inactive: HCT-15 colon 95.8% and 75.5% | HT29 colon 111% and 72.6% | SNB-19 CNS 92.1% and 86.7% | U251 CNS 98.8% and 77% | PC-3 prostate 101% and 53.3% | SK-MEL-5 melanoma 100% and 88.2% | UACC-62 melanoma 94.7% and 90.3% | LOX IMVI melanoma 103% and 88.1% | SK-MEL-28 melanoma 109% and 99.4% | SK-MEL-2 melanoma 109% and 103% | SN12C renal 96.1% and 84% | UO-31 renal 94.6% and 59.1% | TK-10 renal 114% and 90% | ACHN renal 98.4% and 85.6% | CAKI-1 renal 89.2% | A498 renal 96.6% and 81.4% | CCRF-CEM leukemia 106% and 72.2% | MOLT-4 leukemia 91.3% and 42.9%

Nc1nc2ncc(CNc3ccc(C(=O)N[C@@H](CCc4nn[nH]n4)C(=O)O)cc3)nc2c(=O)[nH]1
inactive: HCT-15 colon 104% and 103% | HT29 colon 104% and 92.3% | SNB-19 CNS 107% and 95.6% | U251 CNS 99.8% and 91.4% | PC-3 prostate 101% and 85.3% | SK-MEL-5 melanoma 101% and 96.7% | UACC-62 melanoma 97.3% and 94.5% | SK-MEL-28 melanoma 97.5% and 110% | SK-MEL-2 melanoma 105% and 104% | EKVX NSCLC 96.1% and 106% | SN12C renal 109% and 98.2% | UO-31 renal 89.7% and 89.8% | TK-10 renal 111% and 109% | ACHN renal 92.2% and 104% | CAKI-1 renal 93% and 101% | A498 renal 105% and 92.2% | CCRF-CEM leukemia 108% and 94.5% | MOLT-4 leukemia 95.6%

N=C1N=C(N)CS1
inactive: HT29 colon 105% | SNB-75 CNS 92.1% | SNB-19 CNS 104% | PC-3 prostate 101% | SK-MEL-5 melanoma 98.4% | UACC-62 melanoma 100% | SK-MEL-28 melanoma 109% | SK-MEL-2 melanoma 116% | SN12C renal 99.9% | UO-31 renal 93.2% | TK-10 renal 131% | ACHN renal 116% | CAKI-1 renal 96.5% | CCRF-CEM leukemia 104% | MOLT-4 leukemia 99.1%

— PubChem BioAssay (NCI)
